# From PubChem BioAssay
# PLC-beta3 inh: inhibitors of human phospholipase C beta3 | Q01970 | Purified PLC-beta3, fluorogenic substrate, fluorescence | inhibition, % at 12.2 µM | 0.18% of 370,000 active | AID 720704; in the data active = inhibition above about 11%
# ADAM10 inh: inhibitors of human ADAM10. O14672. recombinant ADAM10, EDANS/DABCYL FRET peptide cleavage, 3 h. inhibition, % at 7 µM. 0.62% of 370,000 active;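 active = inhibition above a per-campaign cutoff equal to the mean of compounds falling between control-based bounds plus 3 SD, cut at about 20% in these data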
# KLK7 zymogen act: activators of human kallikrein-7 zymogen | purified proKLK7, EDANS-DABCYL substrate fluorescence; 100% is mature enzyme control, 0% vehicle | activation, % at 7 µM | 0.9% of 370,000 active | AID 652039;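 active = activation above the mean of all tested compounds plus 3 SD, computed per campaign excluding outliers beyond control limits, cut at about 13% in these data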
# ADAM17 inh: inhibits human ADAM17; P78536; recombinant ADAM17, EDANS/DABCYL FRET peptide cleavage; inhibition, % at 6.95 µM; 0.83% of 370,000 active;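 active = inhibition above the mean of compounds lying between control limits plus 3 SD, set per campaign, cut at about 8.5% in these data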
# PLCg1 inh: inhibitors of human phospholipase C gamma1; purified PLC-gamma1, fluorogenic substrate, fluorescence; inhibition, % at 12.2 µM; 0.84% of 370,000 active; P19174; in the data active = inhibition above about 9.5%
# HGIII-sPLA2 inh: Inhibits HGIII-sPLA2 liposome hydrolysis, primary screen; Q9NZ20; AID 743126; 0.56% of 370,000 active; QFRET BODIPY PC-A2 liposome hydrolysis, fluorescence; inhibition, % at 12.2 µM;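 active = inhibition above mean plus 3 SD of compounds lying within the high and low control bounds, cut at about 19% in these data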
# ADAM10 confirm: confirmation of inhibitors of human ADAM10. inhibition, % at 6.95 µM. 1% of 2,100 active. AID 743208. shares compounds with ADAM10 inh. ADAM10 QFRET peptide cleavage, EDANS fluorescence;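 active = inhibition above about 20% chosen separately for each screening run, limit read from the data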
# ADAM17 counter: inhibits human ADAM17 in ADAM10 exosite counter-screen. shares compounds with ADAM10 inh. ADAM17 QFRET peptide cleavage, EDANS fluorescence. inhibition, % at 6.95 µM. 0.5% of 2,100 active;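 active = mean triplicate inhibition above the solvent-only control wells' mean plus 3 SD, cut at about 12% in these data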
# Numbers stand for hits; 0 = inactive; - = no result shown. Compounds with a hit are over-represented: about 3.4% of the library has one in this group of screens.
SMILES,PLC-beta3 inh,ADAM10 inh,KLK7 zymogen act,ADAM17 inh,PLCg1 inh,HGIII-sPLA2 inh,ADAM10 confirm,ADAM17 counter
O=C(NNC(=O)C12CC3CC(CC(O)(C3)C1)C2)c1csc(N2CCOCC2)n1,0,0,0,0,0,0,-,-
COCCN1C(=O)N(c2cccc(C)c2)C(=O)C1CC(=O)Nc1ccc(OC)cc1 (stereo unspecified),0,20.1,0,0,0,0,0,0
CC(C)[C@H](NC(=O)c1ccccc1)C(=O)OCC(=O)N1CC2(C)CC1CC(C)(C)C2 (stereo partly specified),0,0,0,0,0,0,-,-
OC(c1ccccc1)(c1nc(-c2ccc(F)c(Cl)c2)cs1)C(F)(F)F (stereo unspecified),0,22.2,0,0,0,0,0,0
Cc1ccc(S(=O)(=O)Nc2ccc(NC(=O)Nc3ccc(F)cc3F)cc2)cc1,0,20,0,0,0,0,0,0
CCOc1ccc(NC(=O)CN(C)C(=O)CSCc2cccc(C)c2)cc1OCC,0,30.2,0,0,0,0,0,0
COc1cc(OC)c(C2CC(=O)N3CN(c4ccccc4)CSC3=C2C#N)cc1OC (stereo unspecified),0,24.4,0,0,0,0,0,0
O=C(O)CCCN1C(=O)C2C3CCC(O3)C2C1=O (stereo unspecified),0,0,0,0,0,0,-,-
COC(=O)C1=C(C)N(Cc2cccc(C(F)(F)F)c2)C(=NCC2CC2)NC1c1ccccc1 (stereo unspecified),0,0,0,0,0,0,-,-
Cc1cccc(NC(=O)c2ccc(C3SCC(=O)N3CCc3ccccc3)cc2)c1C (stereo unspecified),0,21.5,0,0,0,0,0,0
Cc1ccc(C(=O)NCCSC2CCCCC2)cc1S(=O)(=O)Nc1ccccc1,0,23.7,0,0,0,0,0,0
C[C@@H]1Cn2cnc(C(=O)N(C)Cc3ccccc3)c2C(=O)N1,0,0,0,0,0,0,-,-
Cn1cc(C(=O)c2ccc(Cl)cc2Cl)cc1C(=O)N/N=C(\N)COc1ccc(Cl)cc1Cl,0,30,0,20,12,0,0,0
COCC#Cc1cnc2c(c1)C(=O)N([C@@H](C)CO)C[C@H](C)[C@H](CN(C)C(=O)c1ccc3c(c1)OCO3)O2,0,0,0,0,0,0,-,-
O=C(CN(CCc1ccccc1)C(=O)c1csnn1)NC1CCCC1,0,0,0,0,0,0,-,-
Cc1cccnc1NC(=O)COc1ccc2oc3c(c2c1)CCCC3,0,82,0,0,0,0,0,0
Cn1nnc(NC(=O)c2ccc(C(C)(C)C)cc2)n1,0,34.5,0,0,0,0,0,0
Cc1ccccc1S(=O)(=O)N1C(c2ccc(Cl)c(Cl)c2)CC=C(C(=O)O)C1c1cccc(Br)c1 (stereo unspecified),0,20.1,0,0,0,0,0,0
O=c1c2cc(N3CCOCC3)ccc2[nH]c(=S)n1Cc1ccc(Cl)cc1,0,0,0,0,0,0,-,-
N#CCC(CNc1ncc(C(F)(F)F)cc1Cl)OC(=O)c1cccc([N+](=O)[O-])c1 (stereo unspecified),0,21,0,0,0,0,0,0
COc1ccc(Nc2nc(N)c([N+](=O)[O-])c(NC3CCCCC3)n2)cc1,0,31,0,0,0,0,0,0
O=C(Nc1ccc2[nH]c(=S)sc2c1)Nc1ccccc1F,0,24,0,0,0,0,0,0
COc1cccc(NC(=O)C2CCN(S(=O)(=O)c3ccc4c(c3)CC(C)N4C(C)=O)CC2)c1 (stereo unspecified),0,0,0,0,0,0,-,-
O=S1(=O)N[C@H](Cc2ccccc2)COc2cccc(F)c21,0,0,0,0,0,0,-,-
CCOC(=O)c1ccccc1NC(=O)C1CSC2(C)CCC(=O)N12 (stereo unspecified),0,0,0,0,0,0,-,-
CCCCN1C(=O)N2CCc3ccccc3C2CS1(=O)=O (stereo unspecified),0,0,0,0,0,0,-,-
Cc1ccccc1N=Nc1ccc(O)c2ncccc12,0,0,0,0,0,0,-,-
